The source of these data is the supplement of paper PMC11732987, “Enantioselective OTUD7B fragment discovery through chemoproteomics screening and high-throughput optimisation” (Communications Chemistry, 2025).

What all share (assay): log2 ratio of Biotin-Ahx-Ub-VS probe labelling (fragment/DMSO); higher = less target engagement (more negative = stronger competition), active = hit call of the paper (q ≤ 0.05, log2 ratio ≤ -1)
Common to all, as to details: compound concentration: 200 uM; treatment time: 3 h

One assay concerns the target T1, USP42 (UniProt Q9H9J4).
T1 sequence (whole entry): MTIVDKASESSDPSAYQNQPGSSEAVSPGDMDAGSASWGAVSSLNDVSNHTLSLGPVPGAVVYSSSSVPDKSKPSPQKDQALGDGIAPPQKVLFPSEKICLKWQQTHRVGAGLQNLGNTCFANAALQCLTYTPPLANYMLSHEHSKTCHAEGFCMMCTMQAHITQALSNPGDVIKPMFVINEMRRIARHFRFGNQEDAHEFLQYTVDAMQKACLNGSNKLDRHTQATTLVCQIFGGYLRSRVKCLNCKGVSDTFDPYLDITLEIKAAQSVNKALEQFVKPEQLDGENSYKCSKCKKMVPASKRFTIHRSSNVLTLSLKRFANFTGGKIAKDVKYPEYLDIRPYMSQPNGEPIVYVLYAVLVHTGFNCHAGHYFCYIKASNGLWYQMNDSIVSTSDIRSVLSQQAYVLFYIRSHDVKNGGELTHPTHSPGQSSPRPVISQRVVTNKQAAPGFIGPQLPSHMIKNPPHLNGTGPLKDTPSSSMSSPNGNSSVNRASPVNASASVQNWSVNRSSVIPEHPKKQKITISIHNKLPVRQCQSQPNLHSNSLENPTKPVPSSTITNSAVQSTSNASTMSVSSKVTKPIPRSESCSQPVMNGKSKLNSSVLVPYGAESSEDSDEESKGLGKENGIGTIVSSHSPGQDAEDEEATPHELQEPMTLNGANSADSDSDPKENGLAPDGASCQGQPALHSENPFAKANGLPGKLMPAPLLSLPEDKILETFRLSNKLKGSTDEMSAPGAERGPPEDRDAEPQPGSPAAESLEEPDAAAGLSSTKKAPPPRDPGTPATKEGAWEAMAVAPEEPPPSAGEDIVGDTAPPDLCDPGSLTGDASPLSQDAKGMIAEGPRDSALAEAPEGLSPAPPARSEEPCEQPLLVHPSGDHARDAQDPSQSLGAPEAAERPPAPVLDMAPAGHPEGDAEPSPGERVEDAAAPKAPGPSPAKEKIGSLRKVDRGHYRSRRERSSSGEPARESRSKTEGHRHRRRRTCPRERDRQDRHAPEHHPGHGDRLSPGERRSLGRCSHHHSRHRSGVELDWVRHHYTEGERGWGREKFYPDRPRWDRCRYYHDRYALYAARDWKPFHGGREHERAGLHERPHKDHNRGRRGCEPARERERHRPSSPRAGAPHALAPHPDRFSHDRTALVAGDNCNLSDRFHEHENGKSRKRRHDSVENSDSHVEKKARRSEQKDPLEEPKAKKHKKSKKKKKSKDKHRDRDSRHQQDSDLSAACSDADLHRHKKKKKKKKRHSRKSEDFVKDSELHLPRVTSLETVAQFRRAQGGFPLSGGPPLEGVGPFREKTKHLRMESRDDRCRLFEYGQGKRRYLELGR
The procedure, abridged:
(§1)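 Labelled DUBs from HEK293T lysate were NeutrAvidin-enriched, digested with LysC and trypsin, and run by diaPASEF LC-MS/MS. Before that, each 495 µg sample in Tris/CHAPS/IGEPAL buffer with protease inhibitors was treated in triplicate with fragment at 200 µM or vehicle for 3 h, then with Biotin-Ahx-Ub-VS at 0.5 µM final for 1 h. Values are average log2 ratios of fragment over vehicle by unpaired t-test, based on global-median-normalised Spectronaut label-free quantities from proteins with ≥2 unique peptides.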

Another assay deals with USP46 (UniProt P62068). The procedure, abridged:
as §1

The target in the next assay is T2, USP47 (UniProt Q96K76).
T2 sequence (whole entry): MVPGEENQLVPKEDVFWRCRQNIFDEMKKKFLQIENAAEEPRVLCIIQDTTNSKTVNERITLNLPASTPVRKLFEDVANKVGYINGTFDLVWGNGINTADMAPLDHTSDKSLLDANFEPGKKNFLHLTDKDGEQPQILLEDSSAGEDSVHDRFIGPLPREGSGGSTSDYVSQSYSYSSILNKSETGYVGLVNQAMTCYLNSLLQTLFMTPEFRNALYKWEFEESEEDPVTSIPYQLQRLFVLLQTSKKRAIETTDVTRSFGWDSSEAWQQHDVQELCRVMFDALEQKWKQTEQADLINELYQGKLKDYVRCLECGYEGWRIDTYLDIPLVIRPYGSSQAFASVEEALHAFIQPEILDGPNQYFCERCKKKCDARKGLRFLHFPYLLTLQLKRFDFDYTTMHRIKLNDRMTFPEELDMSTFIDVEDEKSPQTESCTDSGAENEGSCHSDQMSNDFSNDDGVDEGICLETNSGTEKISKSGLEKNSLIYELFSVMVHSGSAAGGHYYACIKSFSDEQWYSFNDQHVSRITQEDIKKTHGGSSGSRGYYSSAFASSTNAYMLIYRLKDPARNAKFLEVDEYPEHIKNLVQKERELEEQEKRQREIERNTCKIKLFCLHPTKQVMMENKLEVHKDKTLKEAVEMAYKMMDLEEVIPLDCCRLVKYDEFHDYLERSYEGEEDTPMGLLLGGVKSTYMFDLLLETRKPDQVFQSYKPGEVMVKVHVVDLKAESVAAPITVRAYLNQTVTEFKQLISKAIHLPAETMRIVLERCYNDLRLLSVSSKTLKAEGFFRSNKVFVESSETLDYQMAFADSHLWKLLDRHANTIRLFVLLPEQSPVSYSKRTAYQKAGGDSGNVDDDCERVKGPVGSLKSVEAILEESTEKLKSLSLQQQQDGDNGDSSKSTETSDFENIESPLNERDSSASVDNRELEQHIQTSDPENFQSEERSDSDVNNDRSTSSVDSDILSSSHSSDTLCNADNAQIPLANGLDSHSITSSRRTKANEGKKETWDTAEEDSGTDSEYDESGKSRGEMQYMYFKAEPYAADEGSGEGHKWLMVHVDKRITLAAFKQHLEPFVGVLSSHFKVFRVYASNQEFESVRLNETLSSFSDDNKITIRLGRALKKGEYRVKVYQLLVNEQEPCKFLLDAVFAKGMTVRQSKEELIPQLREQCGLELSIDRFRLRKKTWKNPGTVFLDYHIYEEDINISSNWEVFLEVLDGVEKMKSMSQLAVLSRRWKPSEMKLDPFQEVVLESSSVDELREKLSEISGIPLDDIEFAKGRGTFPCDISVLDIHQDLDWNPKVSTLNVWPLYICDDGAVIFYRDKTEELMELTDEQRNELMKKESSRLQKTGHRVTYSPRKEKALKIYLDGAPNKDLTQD
The essentials: as §1

For another assay, the target named is T3, USP48 (UniProt Q86UV5).
T3 sequence (whole entry): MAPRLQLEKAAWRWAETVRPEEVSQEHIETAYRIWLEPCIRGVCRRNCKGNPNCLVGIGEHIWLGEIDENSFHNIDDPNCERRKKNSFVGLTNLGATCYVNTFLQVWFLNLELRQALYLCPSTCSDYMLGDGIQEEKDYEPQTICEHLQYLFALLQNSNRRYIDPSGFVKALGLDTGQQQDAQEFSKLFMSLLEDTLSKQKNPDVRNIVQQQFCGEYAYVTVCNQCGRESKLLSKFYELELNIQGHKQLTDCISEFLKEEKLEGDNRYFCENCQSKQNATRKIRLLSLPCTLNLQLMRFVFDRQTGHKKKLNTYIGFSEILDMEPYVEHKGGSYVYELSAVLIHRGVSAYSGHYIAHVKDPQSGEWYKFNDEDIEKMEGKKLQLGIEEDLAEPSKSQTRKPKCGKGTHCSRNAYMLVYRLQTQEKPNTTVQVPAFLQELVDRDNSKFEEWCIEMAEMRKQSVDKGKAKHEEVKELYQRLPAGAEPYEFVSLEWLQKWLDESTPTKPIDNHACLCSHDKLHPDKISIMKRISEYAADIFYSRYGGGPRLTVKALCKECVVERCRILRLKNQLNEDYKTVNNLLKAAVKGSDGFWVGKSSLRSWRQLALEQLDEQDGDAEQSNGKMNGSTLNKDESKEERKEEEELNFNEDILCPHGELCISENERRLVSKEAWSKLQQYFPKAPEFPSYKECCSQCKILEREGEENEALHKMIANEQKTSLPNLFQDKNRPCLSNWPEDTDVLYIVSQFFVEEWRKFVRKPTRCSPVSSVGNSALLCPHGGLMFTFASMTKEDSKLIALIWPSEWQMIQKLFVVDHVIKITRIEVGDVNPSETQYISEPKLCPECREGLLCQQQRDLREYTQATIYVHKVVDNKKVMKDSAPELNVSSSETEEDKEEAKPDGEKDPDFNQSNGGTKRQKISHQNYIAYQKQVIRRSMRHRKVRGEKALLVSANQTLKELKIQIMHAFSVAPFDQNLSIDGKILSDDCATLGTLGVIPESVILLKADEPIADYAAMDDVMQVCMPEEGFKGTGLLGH
The procedure, abridged: as §1

A further assay deals with T4, USP5 (UniProt P45974).
T4 sequence (whole entry): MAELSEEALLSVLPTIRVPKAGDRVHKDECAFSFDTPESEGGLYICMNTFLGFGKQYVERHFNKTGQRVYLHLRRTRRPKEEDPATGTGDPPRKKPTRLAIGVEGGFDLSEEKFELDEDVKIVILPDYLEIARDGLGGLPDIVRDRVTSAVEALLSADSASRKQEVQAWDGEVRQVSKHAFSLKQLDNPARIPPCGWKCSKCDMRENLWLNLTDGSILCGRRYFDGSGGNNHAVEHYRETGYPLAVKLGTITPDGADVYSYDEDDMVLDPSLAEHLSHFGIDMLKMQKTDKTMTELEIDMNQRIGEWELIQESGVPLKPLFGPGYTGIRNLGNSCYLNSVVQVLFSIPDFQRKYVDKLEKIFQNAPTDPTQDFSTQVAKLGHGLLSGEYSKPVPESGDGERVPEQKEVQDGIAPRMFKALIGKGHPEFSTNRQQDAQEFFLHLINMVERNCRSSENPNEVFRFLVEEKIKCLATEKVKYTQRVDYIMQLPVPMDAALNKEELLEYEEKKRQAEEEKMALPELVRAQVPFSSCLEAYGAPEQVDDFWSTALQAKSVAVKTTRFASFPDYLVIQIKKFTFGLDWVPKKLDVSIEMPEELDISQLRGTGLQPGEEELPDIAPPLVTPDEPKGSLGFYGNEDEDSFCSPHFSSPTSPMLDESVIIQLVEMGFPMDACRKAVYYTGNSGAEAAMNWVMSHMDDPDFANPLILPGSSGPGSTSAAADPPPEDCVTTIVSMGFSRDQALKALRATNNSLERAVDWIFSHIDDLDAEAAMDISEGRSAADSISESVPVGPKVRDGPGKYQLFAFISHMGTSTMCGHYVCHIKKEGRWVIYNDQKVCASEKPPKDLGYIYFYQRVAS
The procedure, abridged:
as §1

A further assay deals with USP54 (UniProt Q70EL1). The procedure, abridged: as §1
For another assay, the target named is USP7 (UniProt Q93009). The essentials: as §1
The target of another assay is T5, USP8 (UniProt P40818).
T5 sequence (whole entry): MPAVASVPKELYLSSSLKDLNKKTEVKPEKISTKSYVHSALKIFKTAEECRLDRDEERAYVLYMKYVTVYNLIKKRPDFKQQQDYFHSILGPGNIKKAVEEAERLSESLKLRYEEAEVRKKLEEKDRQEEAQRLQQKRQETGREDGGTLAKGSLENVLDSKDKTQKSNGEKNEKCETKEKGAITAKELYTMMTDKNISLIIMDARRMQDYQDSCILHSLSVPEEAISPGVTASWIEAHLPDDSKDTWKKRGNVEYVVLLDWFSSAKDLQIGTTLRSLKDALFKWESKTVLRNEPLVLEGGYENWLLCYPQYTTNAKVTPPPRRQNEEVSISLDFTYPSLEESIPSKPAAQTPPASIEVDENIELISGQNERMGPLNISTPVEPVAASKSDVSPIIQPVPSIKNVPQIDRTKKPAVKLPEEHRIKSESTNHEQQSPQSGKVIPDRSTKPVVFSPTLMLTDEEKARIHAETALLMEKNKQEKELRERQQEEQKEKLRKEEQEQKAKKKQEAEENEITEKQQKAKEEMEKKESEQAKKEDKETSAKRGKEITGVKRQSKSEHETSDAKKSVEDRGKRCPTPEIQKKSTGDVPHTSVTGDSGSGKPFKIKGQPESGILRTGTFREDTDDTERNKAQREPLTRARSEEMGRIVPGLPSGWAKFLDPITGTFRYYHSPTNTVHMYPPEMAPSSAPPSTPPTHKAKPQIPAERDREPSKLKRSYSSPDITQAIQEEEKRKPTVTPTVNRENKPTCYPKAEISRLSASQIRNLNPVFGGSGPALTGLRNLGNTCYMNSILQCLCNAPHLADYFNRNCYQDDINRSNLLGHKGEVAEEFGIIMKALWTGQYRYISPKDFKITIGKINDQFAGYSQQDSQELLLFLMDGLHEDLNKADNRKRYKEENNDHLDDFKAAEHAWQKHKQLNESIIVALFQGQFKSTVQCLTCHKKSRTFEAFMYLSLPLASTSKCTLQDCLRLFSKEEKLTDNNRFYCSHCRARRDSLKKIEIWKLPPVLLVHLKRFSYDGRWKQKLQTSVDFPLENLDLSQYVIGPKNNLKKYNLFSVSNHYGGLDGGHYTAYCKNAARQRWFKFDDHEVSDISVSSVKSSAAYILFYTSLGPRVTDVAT
The procedure, abridged: as §1

The target of the next assay is USP9X (UniProt Q93008). The essentials:
as §1

The target of the next assay is UniProt O00487. The procedure, abridged:
as §1

Values without a mark were called inactive.

Chain of USP46 (P62068 whole entry): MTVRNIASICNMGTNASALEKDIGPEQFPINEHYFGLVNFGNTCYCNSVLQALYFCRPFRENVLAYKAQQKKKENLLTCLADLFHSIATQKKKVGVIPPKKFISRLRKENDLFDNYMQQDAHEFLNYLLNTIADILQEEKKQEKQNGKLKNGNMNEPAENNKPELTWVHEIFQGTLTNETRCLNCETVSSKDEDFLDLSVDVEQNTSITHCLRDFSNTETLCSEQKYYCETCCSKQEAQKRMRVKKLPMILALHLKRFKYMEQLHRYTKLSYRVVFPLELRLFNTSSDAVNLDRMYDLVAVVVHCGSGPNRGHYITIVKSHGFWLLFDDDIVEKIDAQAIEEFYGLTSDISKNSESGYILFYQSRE
Chain of USP9X (Q93008 whole entry): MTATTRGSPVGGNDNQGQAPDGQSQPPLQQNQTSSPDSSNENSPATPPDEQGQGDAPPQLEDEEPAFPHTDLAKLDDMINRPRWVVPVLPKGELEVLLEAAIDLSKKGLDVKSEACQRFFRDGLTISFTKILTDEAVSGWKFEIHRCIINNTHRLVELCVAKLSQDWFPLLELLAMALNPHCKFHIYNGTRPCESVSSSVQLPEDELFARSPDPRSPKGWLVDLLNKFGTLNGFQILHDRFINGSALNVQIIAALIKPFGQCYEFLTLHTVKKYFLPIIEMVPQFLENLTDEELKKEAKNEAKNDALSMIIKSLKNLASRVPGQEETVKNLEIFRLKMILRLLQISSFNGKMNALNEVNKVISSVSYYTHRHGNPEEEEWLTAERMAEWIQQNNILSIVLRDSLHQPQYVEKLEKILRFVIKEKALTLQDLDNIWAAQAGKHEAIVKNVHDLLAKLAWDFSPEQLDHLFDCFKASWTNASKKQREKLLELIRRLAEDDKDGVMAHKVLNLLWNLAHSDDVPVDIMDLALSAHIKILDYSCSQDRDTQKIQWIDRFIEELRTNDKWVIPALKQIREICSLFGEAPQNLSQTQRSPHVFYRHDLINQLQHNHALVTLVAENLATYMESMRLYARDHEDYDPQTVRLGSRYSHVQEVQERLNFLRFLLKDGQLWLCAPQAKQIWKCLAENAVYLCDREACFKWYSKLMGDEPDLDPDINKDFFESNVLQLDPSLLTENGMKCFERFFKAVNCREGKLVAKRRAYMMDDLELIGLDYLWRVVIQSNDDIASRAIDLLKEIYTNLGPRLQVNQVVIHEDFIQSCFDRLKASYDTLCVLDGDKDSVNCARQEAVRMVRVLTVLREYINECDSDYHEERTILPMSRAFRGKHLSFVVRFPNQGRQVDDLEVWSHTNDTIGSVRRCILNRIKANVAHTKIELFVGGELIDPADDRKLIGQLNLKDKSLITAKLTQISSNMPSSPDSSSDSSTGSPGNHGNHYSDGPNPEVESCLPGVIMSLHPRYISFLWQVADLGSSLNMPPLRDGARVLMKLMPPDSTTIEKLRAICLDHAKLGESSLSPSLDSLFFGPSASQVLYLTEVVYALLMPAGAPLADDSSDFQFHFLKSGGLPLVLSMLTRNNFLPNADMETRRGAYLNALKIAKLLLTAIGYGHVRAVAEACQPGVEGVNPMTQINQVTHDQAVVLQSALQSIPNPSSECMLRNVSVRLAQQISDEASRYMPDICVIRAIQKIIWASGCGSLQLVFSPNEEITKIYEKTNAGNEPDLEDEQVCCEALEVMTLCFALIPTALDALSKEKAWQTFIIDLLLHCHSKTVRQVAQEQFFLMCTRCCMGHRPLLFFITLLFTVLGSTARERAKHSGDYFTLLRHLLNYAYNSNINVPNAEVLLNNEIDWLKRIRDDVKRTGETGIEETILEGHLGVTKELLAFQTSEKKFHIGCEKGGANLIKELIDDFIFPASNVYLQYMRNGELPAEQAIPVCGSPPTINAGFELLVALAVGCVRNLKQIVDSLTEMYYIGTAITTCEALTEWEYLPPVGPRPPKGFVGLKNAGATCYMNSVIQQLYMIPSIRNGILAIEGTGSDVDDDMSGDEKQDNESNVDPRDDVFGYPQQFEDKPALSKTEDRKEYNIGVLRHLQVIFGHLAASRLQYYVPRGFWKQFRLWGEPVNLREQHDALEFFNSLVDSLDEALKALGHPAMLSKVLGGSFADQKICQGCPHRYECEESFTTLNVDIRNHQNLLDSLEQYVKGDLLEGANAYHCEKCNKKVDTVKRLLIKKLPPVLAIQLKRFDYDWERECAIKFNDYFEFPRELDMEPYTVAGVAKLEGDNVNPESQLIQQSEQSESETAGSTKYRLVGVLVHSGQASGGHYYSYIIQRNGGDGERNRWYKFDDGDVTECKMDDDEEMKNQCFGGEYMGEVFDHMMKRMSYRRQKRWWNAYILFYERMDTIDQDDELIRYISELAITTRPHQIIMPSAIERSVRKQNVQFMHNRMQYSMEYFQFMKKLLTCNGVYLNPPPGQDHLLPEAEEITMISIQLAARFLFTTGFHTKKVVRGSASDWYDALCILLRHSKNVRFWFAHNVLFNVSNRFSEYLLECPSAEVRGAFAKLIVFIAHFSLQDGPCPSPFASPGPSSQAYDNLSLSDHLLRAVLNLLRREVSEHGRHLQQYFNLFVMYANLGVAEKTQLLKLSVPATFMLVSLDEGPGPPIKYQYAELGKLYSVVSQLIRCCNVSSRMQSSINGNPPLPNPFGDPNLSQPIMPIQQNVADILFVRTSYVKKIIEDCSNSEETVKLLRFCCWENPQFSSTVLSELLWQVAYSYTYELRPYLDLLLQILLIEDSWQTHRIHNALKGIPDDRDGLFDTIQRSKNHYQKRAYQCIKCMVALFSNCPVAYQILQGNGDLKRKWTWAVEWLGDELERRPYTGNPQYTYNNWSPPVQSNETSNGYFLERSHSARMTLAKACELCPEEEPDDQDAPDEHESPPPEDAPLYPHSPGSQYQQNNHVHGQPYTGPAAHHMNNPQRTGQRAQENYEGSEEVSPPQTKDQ
Chain of USP54 (Q70EL1 whole entry): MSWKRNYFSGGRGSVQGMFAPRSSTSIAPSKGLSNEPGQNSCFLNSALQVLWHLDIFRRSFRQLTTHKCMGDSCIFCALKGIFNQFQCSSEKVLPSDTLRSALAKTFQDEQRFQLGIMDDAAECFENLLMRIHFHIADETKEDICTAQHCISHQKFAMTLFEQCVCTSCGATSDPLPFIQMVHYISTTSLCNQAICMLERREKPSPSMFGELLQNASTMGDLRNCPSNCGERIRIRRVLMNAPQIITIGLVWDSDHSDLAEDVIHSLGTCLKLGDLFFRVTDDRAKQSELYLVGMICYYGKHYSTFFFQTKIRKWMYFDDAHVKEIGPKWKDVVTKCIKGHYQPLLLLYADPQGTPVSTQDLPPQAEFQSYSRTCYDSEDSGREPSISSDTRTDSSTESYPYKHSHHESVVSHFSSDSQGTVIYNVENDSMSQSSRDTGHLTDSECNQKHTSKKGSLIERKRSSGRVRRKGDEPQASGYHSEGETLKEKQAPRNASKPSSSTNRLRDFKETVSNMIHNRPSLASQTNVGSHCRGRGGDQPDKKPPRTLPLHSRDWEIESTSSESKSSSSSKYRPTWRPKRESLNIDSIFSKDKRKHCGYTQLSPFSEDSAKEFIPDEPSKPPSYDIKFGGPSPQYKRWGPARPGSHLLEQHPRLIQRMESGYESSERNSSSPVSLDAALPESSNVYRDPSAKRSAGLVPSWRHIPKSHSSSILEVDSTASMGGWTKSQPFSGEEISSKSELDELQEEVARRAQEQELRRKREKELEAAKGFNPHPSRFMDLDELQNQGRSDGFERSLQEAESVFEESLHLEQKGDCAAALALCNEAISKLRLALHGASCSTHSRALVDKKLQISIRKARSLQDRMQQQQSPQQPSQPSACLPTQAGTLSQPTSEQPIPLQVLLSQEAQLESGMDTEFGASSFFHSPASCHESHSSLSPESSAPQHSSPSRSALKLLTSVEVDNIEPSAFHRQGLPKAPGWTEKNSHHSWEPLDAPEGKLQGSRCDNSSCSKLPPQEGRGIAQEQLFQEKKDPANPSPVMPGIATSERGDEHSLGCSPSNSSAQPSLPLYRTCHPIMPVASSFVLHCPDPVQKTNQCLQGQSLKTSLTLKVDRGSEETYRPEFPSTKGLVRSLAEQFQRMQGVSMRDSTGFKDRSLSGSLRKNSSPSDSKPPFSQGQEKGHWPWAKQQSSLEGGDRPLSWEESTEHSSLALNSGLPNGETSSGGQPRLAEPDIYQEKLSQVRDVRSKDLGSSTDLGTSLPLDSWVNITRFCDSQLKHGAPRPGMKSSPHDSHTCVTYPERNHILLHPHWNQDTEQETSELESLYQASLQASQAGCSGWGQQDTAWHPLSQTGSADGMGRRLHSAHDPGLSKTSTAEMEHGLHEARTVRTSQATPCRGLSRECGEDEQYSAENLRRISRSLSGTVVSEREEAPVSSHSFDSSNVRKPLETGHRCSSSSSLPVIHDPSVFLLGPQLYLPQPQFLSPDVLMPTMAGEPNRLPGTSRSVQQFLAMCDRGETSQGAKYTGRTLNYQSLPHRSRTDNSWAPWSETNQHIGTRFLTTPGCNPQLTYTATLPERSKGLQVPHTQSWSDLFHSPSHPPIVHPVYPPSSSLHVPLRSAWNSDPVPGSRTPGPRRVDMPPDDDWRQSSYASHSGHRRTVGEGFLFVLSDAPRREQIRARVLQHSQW
Chain of UniProt O00487 (O00487 whole entry): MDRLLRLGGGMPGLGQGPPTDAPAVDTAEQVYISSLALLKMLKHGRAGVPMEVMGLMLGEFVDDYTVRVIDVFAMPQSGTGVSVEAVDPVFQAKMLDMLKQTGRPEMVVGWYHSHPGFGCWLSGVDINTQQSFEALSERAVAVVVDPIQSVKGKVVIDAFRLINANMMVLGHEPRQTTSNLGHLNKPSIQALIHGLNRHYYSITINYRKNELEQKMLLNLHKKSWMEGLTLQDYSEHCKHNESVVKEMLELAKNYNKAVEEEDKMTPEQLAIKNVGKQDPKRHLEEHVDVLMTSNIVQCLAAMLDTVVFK

Turning to `Cc1n[nH]c2c1CN(C(=O)CCl)CC2`, the “log2 ratio of Biotin-Ahx-Ub-VS probe labelling” value with USP42 was 0.421; in the assay with USP46, -0.91; in the assay with USP47 it was -1.08 (active); with USP48, -0.779; in the assay with USP5, -0.67; with USP54, 0.337. For the same molecule, the “log2 ratio of Biotin-Ahx-Ub-VS probe labelling” value in the assay with USP7 is -0.758; with USP8 it was -1.11 (active); in the assay with USP9X it was -0.85; in the assay with UniProt O00487, -0.184.
